Assay outcomes as filed in PubChem BioAssay.
A selection: hits, their analogues and other compounds. The true share with any hit is near 21%.
SARS PLP yeast: SARS-CoV PLP inhibition in yeast; S. cerevisiae expressing SARS-CoV PLpro, growth rescue; Potency, µM (highest dose often 32.9 µM), usual class: activators; hit rate 0.19% among 330,000; AID 485353; further: nearly all actives have a fitted effect of over 55% in size
NS1 function inh: influenza NS1 inhibition | hit rate 0.4% among 270,000 | Potency, µM (series often up to 46.1 µM) | AID 2326; further: actives are rising curves; nearly all actives have a fitted effect of over 50% in size
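OD600 was taken as the measure of yeast growth restored by compound in an NS1-expressing S. cerevisiae strain. Cells had been washed out of glucose medium and diluted 1:100 into galactose -URA medium, pH 6.0.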
CHX counter: affects cycloheximide protein synthesis inhibition readout, counter-screen; cell reporter, cycloheximide protein synthesis inhibition counterscreen; max response, %; hit rate 12% among 300,000; AID 2314; in the data active means max response mostly above about 13%, no sharp cut-off; inactive means mostly below about 14%; further: read at 38.3 µM for the half of the compounds with a filed dose
Pf growth 96h: P. falciparum growth inhibition at 96 hour, primary screen for plastid delayed-death inhibitors; P. falciparum luciferase reporter growth, 96 h; Potency, µM (doses to about 28.7 µM), usual class: inhibitors; hit rate 6.9% among 320,000; active means well fitted inhibition curve with a large enough effect; inconclusive means small, poorly fitted or top-dose-only effect, or another doubt; inactive means no such curve, though single readings can be large or run the other way
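Infected RBCs, 2% Hct / 0.05% parasitemia final; luciferase-reporter P. falciparum; cpd 96 h, 37 C, 5% CO2; luciferase detection reagent; luminescence.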
Pf growth 48h: inhibits P. falciparum growth in the first generation, 48 h | Potency, µM (highest dose often 28.7 µM), most hits filed as inhibitors | P. falciparum luciferase growth in erythrocytes, 48 h | hit rate 5.9% among 310,000 | AID 504832; active means well fitted inhibition curve with a large enough effect; inconclusive means small, poorly fitted or top-dose-only effect, or another doubt; inactive means no such curve, though single readings can be large or run the other way
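First compound was added to culture medium, then infected red cells at 0.1% parasitemia and 2% hematocrit (final). After incubation at 37 C under 5% CO2, luciferase detection reagent was dispensed and light output recorded.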
Shiga toxin inh: blocks Shiga toxin action in Vero cells | Vero cells, Shiga toxin protein synthesis inhibition reporter | hit rate 9.2% among 290,000 | inhibition, % at 38.7 µM; in the data active means inhibition mostly above about 28%, no sharp cut-off; inactive means mostly below about 43%
A number is an active result; 0 = inactive; ? = inconclusive; - = no result given; [ ] = dose if it differs, or a comment. Unless noted, the call rests on the fitted dose curve.

SMILES	SARS PLP yeast	NS1 function inh	CHX counter	Pf growth 96h	Pf growth 48h	Shiga toxin inh
C[n+]1ccc(/C=N/Nc2nc(Cl)c(C#N)c(Cl)c2Cl)cc1	0	0	0	0	0	0
CCc1noc(C)c1C(=O)NCCc1ccc(Cl)cc1	0	-	-	0	0	-
CC(=O)Nc1cccc(NC(=O)c2cc(Cl)ccc2Cl)c1	0	-	0	?	0	0
O=C(Cn1nnc(-c2ccc3c(c2)OCO3)n1)Nc1ccccc1C(=O)O	0	0	31	0	0	41
COC(=O)C(NC(=O)c1ccccc1C(=O)O)c1ccc2ccccc2c1 (centres undefined)	0	0	0	0	0	0
CC(=O)/C=C/n1c(=S)oc2ccccc21	0	0	32.2	0	?	0
O=C(/C=C/c1cccc(Cl)c1)NCCc1ccccc1	0	0	65.3	0	0	106.8
CCOC(=O)c1sc(NC(=O)C2CC(=O)N(c3ccc4c(c3)OCCO4)C2)nc1C (centres undefined)	0	-	-	0	?	-
Cc1ccc(C(=S)NCS(=O)(=O)c2ccc(C)cc2)cc1	0	0	19.1	0	0	0
O=C(CSc1ncnc2sc3c(c12)CCC3)Nc1ccccc1C(=O)O	0	?	0	0	0	0
COC(=O)c1c(NC(=O)CN2CCN(c3ncccn3)CC2)sc(C(N)=O)c1C	0	0	0	0	?	0
Cc1ccc(Nc2nc(N)nc(CSC(=S)N3CCOCC3)n2)cc1	0	0	46.2	0	0	96.1
COc1ccc(C2C=C(C34CC5CC(CC(C5)C3)C4)NC(=S)N2)cc1 (centres undefined)	0	0	0	12µM	9.3µM	0
Cc1cccc(C)c1NC(=O)C(=O)c1cn(C)c2ccccc12	0	-	0	0	0	0
CCCCNC(=O)Nc1ccon1	0	0	0	0	0	0
COC(=O)c1ccccc1NC1=C/C(=N\S(=O)(=O)c2cccs2)c2ccccc2C1=O	0	0	28	0.66µM	-	0
COc1ccc(N2CCN(C(=O)CN(C)S(=O)(=O)c3cnc[nH]3)CC2)cc1	0	0	0	0	0	0
CSc1nnc(C)c(=O)[nH]1	0	0	0	15µM	0	0
O=C(C1CCCC1)N1CCC(CC2CC(c3ccc(Cl)cc3)=NO2)(C(=O)NCC2CCCCC2)CC1 (centres undefined)	0	0	0	1.04µM	?	0
CCCCc1c(CCC)c(=N)c2ccccc2n1C	0	0	0	0	?	0
O=c1[nH]c(=O)n(Cc2ccco2)c2c1C(C(F)(F)F)(C(F)(F)F)N=C(Cc1ccccc1)N2	0	0	0	?	?	0
CN(C)C(=O)c1nc2ccccc2s1	0	0	28	0	0	74
Cc1sc2ncnc(SCC(=O)N3CCCC(C(N)=O)C3)c2c1C (centres undefined)	0	-	-	0	0	-
CC(=O)N/N=C/c1cc([N+](=O)[O-])ccc1OCCOc1ccccc1	0	0	0	6.6µM	0	0
O=C(Cn1c(=O)n2ncnc2c2c3c(sc21)CCCC3)c1ccccc1	0	0	0	-	11.7µM	0
SMILES	SARS PLP yeast	NS1 function inh	CHX counter	Pf growth 96h	Pf growth 48h	Shiga toxin inh
COc1ccc(CCNC(=S)c2ccccc2)cc1OC	0	0	0	5.2µM	4.7µM	0
O=C(Nc1ccc2ccccc2c1)[C@@H]1C[C@H]1[C@@H](NP(=O)(c1ccccc1)c1ccccc1)c1ccccc1	0	?	0	?	9.28µM	0
CCCn1nnc(NC(=O)c2ccc3ccccc3c2)n1	0	-	44	0	0	143
COc1ccccc1COCC(O)CN1CCCCC1CO (centres undefined)	0	0	0	?	0[0.00184 µM]	0
CCn1nnc(NC(=O)c2cccnc2)n1	0	0	0	0	0	0
O=C(CSc1nnc(-c2ccc(O)cc2)o1)Nc1ccccc1	0	0	28.2	0	0	60.6
COc1ccc(/C=C\c2onc(C)c2S(=O)(=O)N2CCC(C(=O)NCc3ccco3)CC2)cc1	0	0	0	13µM	?	0
CCN(CC)CCC(c1cc(OC)c(OC)c(OC)c1)c1c(O)cc(OC)cc1OC (centres undefined)	0	0	0	2.9µM	3.3µM	0
Cc1ccc(S(=O)(=O)NCC(=O)NC2CC2)cc1	0	0	0	0	0	0
Cc1cc(C)nc(SCc2csc(N)n2)n1	0	0	27.6	0	0	0
